# Source: PubChem BioAssay (National Center for Advancing Translational Sciences (NCATS))
# aGlu spleen mod: qHTS Assay for Inhibitors and Activators of Human alpha-Glucosidase From Spleen Homogenate; Lysosomal alpha-glucosidase (Homo sapiens), P10253; human spleen homogenate, 4-MU-alpha-glucoside fluorescence; Potency, µM (doses to about 79.9 µM), for the others: at the highest dose activity change, negative = inhibition, hits mostly inhibitors; hit rate 0.006% among 240,000; AID 2112, 2009;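 also: potency is read from the fitted curve at half-maximal effect; 0% = enzyme with vehicle and -100% = no enzyme basal signal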
#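 Compounds were titrated against alpha-glucosidase in spleen homogenate at pH 5.0, with 1 mM 4-methylumbelliferyl substrate for 40 min at 37 C. Reactions were quenched with pH 10 NaOH/glycine and fluorescence measured.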
# aGal spleen mod: qHTS Assay for Inhibitors and Activators of Human alpha-Galactosidase From Spleen Homogenate | human spleen homogenate, 4MU-alpha-Gal fluorescence, 40 min | hit rate 0.008% among 240,000 | Potency, µM (top dose mostly 80 µM), for the others: top-dose activity change, negative = inhibition, actives largely listed as inhibitors;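 also: potency is read from the fitted curve at half-maximal effect; 0% = enzyme with vehicle and -100% = no enzyme basal signal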
# Target sequence (P06280 32-429 limits assumed): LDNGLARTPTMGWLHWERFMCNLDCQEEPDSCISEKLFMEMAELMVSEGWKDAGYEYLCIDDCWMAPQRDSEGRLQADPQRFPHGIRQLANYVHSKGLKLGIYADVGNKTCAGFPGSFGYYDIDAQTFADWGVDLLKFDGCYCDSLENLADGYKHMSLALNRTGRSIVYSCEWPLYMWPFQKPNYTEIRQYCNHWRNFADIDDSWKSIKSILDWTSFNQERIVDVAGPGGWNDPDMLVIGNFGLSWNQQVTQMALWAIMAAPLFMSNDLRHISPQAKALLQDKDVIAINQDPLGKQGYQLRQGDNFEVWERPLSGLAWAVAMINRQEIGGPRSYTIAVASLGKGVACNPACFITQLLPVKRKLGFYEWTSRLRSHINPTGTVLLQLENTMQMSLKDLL
#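 Inhibition or activation of alpha-galactosidase in human spleen homogenate is scored by 4-MU fluorescence after 40 min at 37C, pH 5.0, with 1 mM substrate. AC50s come from concentration-response fitted to the Hill equation.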
# N370S GC mod: qHTS Assay for Inhibitors and Activators of N370S glucocerebrosidase as a Potential Chaperone Treatment of Gaucher Disease; Lysosomal acid glucosylceramidase (Homo sapiens), P04062; N370S GC spleen homogenate, 4MU-glucoside fluorescence; Potency, µM (doses to about 59.4 µM), for inactives: top-dose activity change, negative = inhibition, hits mostly inhibitors; hit rate 0.092% among 330,000; AID 2101, 2009;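 also: potency is read from the fitted curve at half-maximal effect; 0% = full enzyme activity and -100% = no enzyme basal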
# GAA glycogen: qHTS Assay for Inhibitors and Activators of Human alpha-Glucosidase Cleavage of Glycogen. Lysosomal alpha-glucosidase (Homo sapiens), P10253. AID 2100, 2009. recombinant GAA, glycogen substrate, Amplex Red glucose oxidase fluorescence. Potency, µM (top dose mostly 76.4 µM), inactives show at the top dose activity change, negative = inhibition, hits mostly inhibitors. hit rate 0.38% among 300,000;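 also: potency is read from the fitted curve at half-maximal effect; 0% = full enzyme reaction and -100% = no-enzyme basal signal; the screen sought inhibitors and activators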
#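 Recombinant human enzyme (4 nM); glycogen substrate; 37 C, 40 min, pH 5.0. Readout: coupled glucose oxidase/Amplex Red fluorescence.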
# GLA inh pH 4.5: qHTS Assay for Inhibitors of Human alpha-Galactosidase at pH 4.5; Alpha-galactosidase A (Homo sapiens), P06280; purified enzyme, 4-MU-alpha-Gal fluorescence, pH 4.5; activity change, negative = inhibition, % at 105 µM; 230,000 tested, under 10 active;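 also: 0% = full activity with enzyme and -100% = basal without enzyme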
# GAA inh: qHTS Assay for Inhibitors of Human alpha-Glucosidase as a Potential Chaperone Treatment of Pompe Disease; Lysosomal alpha-glucosidase (Homo sapiens), P10253; purified human GAA, 4-MU-alpha-glucoside fluorescence; Potency, µM (titrated, usually from 76.9 µM), without a hit: at the highest dose activity change, negative = inhibition, hits mostly inhibitors; hit rate 0.005% among 200,000;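 also: potency is read from the fitted curve at half-maximal effect; plate controls were uninhibited enzyme wells for no effect and no-enzyme background for full effect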
#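 Human alpha-glucosidase, 4 nM, pre-mixed with test compounds before 400 uM 4-methylumbelliferyl substrate; 20 min room temperature at pH 5.0. Fluorescence read after pH 10 stop; AC50 values from Hill-equation fits.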
# An asterisk follows results filed as active; ? = inconclusive; nt = no result shown; [ ] = remark or other dose. Only some compounds are listed: those with a hit (about 0.43% of all), similar ones and a draw of the others. Calls follow the shape of the dose curve; as a rule, active = well fitted curve in the direction sought with a large enough effect; inconclusive = small, poorly fitted or top-dose-only effect, or another doubt; inactive = no such curve, though single readings can be large; an effect the other way counts as inactive or inconclusive.
SMILES,aGlu spleen mod,aGal spleen mod,N370S GC mod,GAA glycogen,GLA inh pH 4.5,GAA inh
COc1ccc(-c2nc3ccccc3o2)cc1NC(=O)COc1ccc(C(C)(C)C)cc1,nt,nt,nt,-10.6%[76.3 µM],nt,nt
Cc1ccc(-c2cc(C(=O)Oc3ccccc3)c3cc(C)ccc3n2)cc1,nt,nt,nt,-6.0%[76.3 µM],nt,nt
O=C(NCc1ccccc1)C(c1ccncc1)N(C(=O)c1ccccn1)c1ccccc1 (centres undefined),nt,nt,-5.8%,11.2µM*,nt,nt
CC1CCC2C(=O)OC(CN=[N+]=[N-])CN2C1c1ccc(Br)cc1 (centres undefined),-2.8%[17.4 µM],0.5%[17.5 µM],-18.7%[12.8 µM],nt,nt,nt
C=CC[n+]1c(-c2ccccc2)csc1NC(C)(C)C,-8.7%,-6.5%,-1.5%,6.5%,-8.1,-3.2%
O=[N+]([O-])c1ccccc1NC(=S)N/N=C/c1ccc(O)c(O)c1,-5.7%,-9.3%,-10.9%,3.55µM*,3.1,-7.3%
Cc1ccc(S(=O)(=O)c2nnn3c2nc(NC2CCCCCC2)c2sccc23)cc1C,nt,nt,nt,13.1%[76.3 µM],nt,nt
CNC(=O)CSc1cn(CC(=O)N2CCCCCC2)c2ccccc12,nt,nt,nt,50.1µM*,nt,nt
Cc1cc(O)c2c(C)c(CC(=O)NCc3ccccc3Cl)c(=O)oc2c1,nt,nt,nt,-21.4%[76.3 µM],nt,nt
O=[N+]([O-])c1ccc(N/N=C/c2ccc[nH]2)cc1,-11.5%,1.8%,nt,7.94µM*,-6.0,0.9%
COc1ccc(OC)c(Cc2nnc(CCC(=O)NCc3ccc(C)s3)o2)c1,-3.1%,-3.0%,6.7%,10µM*,2.5,3.4%
